# Data published in paper PMC5700166.
# Molecular target: T1, GST-Aq-NF-kB (Amphimedon queenslandica, UniProt A9Y5G7 2-389)
# T1 sequence: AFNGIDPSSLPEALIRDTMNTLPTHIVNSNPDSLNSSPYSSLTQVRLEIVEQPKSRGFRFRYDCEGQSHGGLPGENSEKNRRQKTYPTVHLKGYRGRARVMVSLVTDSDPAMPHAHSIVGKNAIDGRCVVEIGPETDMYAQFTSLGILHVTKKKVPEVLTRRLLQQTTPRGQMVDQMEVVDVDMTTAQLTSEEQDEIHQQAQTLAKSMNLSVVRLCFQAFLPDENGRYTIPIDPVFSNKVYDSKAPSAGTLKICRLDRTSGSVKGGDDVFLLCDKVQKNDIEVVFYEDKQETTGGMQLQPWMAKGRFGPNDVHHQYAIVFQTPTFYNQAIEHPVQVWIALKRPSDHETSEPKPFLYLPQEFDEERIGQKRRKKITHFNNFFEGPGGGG
# Assay: protein-binding microarray (PBM); PBM: ~300 nM protein, 6 mM HEPES pH 7.8, 80 mM KCl, 0.5 mM EDTA, 0.5 mM EGTA, 6% glycerol, 35 ng/ul poly-dIdC, 1% milk, 1 h, room temperature; Ap Aiptasia and Nv Nematostella (sea anemones) / Co Capsaspora / Aq Amphimedon (sponge) / Dm Drosophila / Hu human; RHD is the Rel homology domain; high values mean tight binding
# Details: dsDNA, one strand shown
row,Sequence,binding signal [z-score]
1,CCGATTAACATCACTAAATTTCCTGATGTTAATCGGGTCTTGATTCGCTTGACGCTGCTG,1.07
2,CCGATTAACATCAGGCAATGCCCTGATGTTAATCGGGTCTTGATTCGCTTGACGCTGCTG,1.31
3,CCGATTAACATCAGGCAAAACCCTGATGTTAATCGGGTCTTGATTCGCTTGACGCTGCTG,3.28
4,CCGATTAACATCAGGAAGTGCCCTGATGTTAATCGGGTCTTGATTCGCTTGACGCTGCTG,2.55
5,CCGATTAACATCAGGAAATCTCCTGATGTTAATCGGGTCTTGATTCGCTTGACGCTGCTG,1.25
6,CCGATTAACATCACGGAGTTTCCTGATGTTAATCGGGTCTTGATTCGCTTGACGCTGCTG,3.34
7,CCGATTAACATCAGGACATTCCATGATGTTAATCGGGTCTTGATTCGCTTGACGCTGCTG,1.23
8,CCGATTAACATCAGGAATTCTCCTGATGTTAATCGGGTCTTGATTCGCTTGACGCTGCTG,1.31
9,CCGATTAACATCAGAGAATTTCCTGATGTTAATCGGGTCTTGATTCGCTTGACGCTGCTG,1.55
10,CCGATTAACATCAGGAATCGCCCTGATGTTAATCGGGTCTTGATTCGCTTGACGCTGCTG,2.28
11,CCGATTAACATCAGAATTGCCCATGATGTTAATCGGGTCTTGATTCGCTTGACGCTGCTG,1.1
12,CCGATTAACATCACGAAATTTCCTGATGTTAATCGGGTCTTGATTCGCTTGACGCTGCTG,1.65
13,CCGATTAACATCACGGACTCTCCTGATGTTAATCGGGTCTTGATTCGCTTGACGCTGCTG,2.26
14,CCGATTAACATCAACGGAATTTCTGATGTTAATCGGGTCTTGATTCGCTTGACGCTGCTG,1
15,CCGATTAACATCACGGCTTTTCCTGATGTTAATCGGGTCTTGATTCGCTTGACGCTGCTG,1.72
16,CCGATTAACATCAGGAAGTTCCATGATGTTAATCGGGTCTTGATTCGCTTGACGCTGCTG,1.48
17,CCGATTAACATCACGGAACTTCCTGATGTTAATCGGGTCTTGATTCGCTTGACGCTGCTG,2.23
18,CCGATTAACATCAGGAAATTTCATGATGTTAATCGGGTCTTGATTCGCTTGACGCTGCTG,1.4
19,CCGATTAACATCAGGAACTTCCATGATGTTAATCGGGTCTTGATTCGCTTGACGCTGCTG,1.63
20,CCGATTAACATCACGGATTGCCCTGATGTTAATCGGGTCTTGATTCGCTTGACGCTGCTG,1.2

row,Sequence,binding signal [z-score]
1,CCGATTAACATCAAAATTTCCGCTGATGTTAATCGGGTCTTGATTCGCTTGACGCTGCTG,1.48
2,CCGATTAACATCAAAATTTTCCATGATGTTAATCGGGTCTTGATTCGCTTGACGCTGCTG,1.14
3,CCGATTAACATCAGGAAATGTCCTGATGTTAATCGGGTCTTGATTCGCTTGACGCTGCTG,1.67
4,CCGATTAACATCAGGAGATTCCATGATGTTAATCGGGTCTTGATTCGCTTGACGCTGCTG,1.66
5,CCGATTAACATCAGGAAACTTCCTGATGTTAATCGGGTCTTGATTCGCTTGACGCTGCTG,1.43
6,CCGATTAACATCAAAGAATTTCCTGATGTTAATCGGGTCTTGATTCGCTTGACGCTGCTG,1.45
7,CCGATTAACATCACGGAATCTCCTGATGTTAATCGGGTCTTGATTCGCTTGACGCTGCTG,2.17
8,CCGATTAACATCAAGGAACTTCCTGATGTTAATCGGGTCTTGATTCGCTTGACGCTGCTG,1.83
9,CCGATTAACATCAGGAAAACTCCTGATGTTAATCGGGTCTTGATTCGCTTGACGCTGCTG,1.4
10,CCGATTAACATCAAAATTCCGGATGATGTTAATCGGGTCTTGATTCGCTTGACGCTGCTG,1.54
11,CCGATTAACATCACGGAGATTCCTGATGTTAATCGGGTCTTGATTCGCTTGACGCTGCTG,2.72
12,CCGATTAACATCAAGGAAGTTCCTGATGTTAATCGGGTCTTGATTCGCTTGACGCTGCTG,2.07
13,CCGATTAACATCAGAAATTCCGCTGATGTTAATCGGGTCTTGATTCGCTTGACGCTGCTG,1.09
14,CCGATTAACATCACGGATATTCCTGATGTTAATCGGGTCTTGATTCGCTTGACGCTGCTG,1.34
15,CCGATTAACATCACGGAATGTCCTGATGTTAATCGGGTCTTGATTCGCTTGACGCTGCTG,1.82
16,CCGATTAACATCAGGACAGTCCATGATGTTAATCGGGTCTTGATTCGCTTGACGCTGCTG,1.46
17,CCGATTAACATCACGGAAGTTCCTGATGTTAATCGGGTCTTGATTCGCTTGACGCTGCTG,2.56
18,CCGATTAACATCAGGAAATATCCTGATGTTAATCGGGTCTTGATTCGCTTGACGCTGCTG,1.24
19,CCGATTAACATCAGAATTTCCGCTGATGTTAATCGGGTCTTGATTCGCTTGACGCTGCTG,1.06
